Assay results published in PubChem BioAssay (NCI).
About 83,000 compounds went through this panel and 20% of them were active in at least one assay; those are over-represented in the sample as a whole.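 Interpretation: 100, growth as untreated; towards 0, rising growth inhibition; 0, no net growth; 0 to -100, cell death. Compounds scoring below 10 were considered active.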 Activity calls are given as the source filed them.

Key:
Assay in all cases: NCI-60 one-dose screen, 48 h (100 = growth as untreated, 0 = no growth, -100 = all killed)
Settings in all cases: 10 µM unless noted
SR leukemia = test system: SR leukemia
RPMI-8226 leukemia = test system: RPMI-8226 leukemia
OVCAR-8 ovarian = test system: OVCAR-8 ovarian
OVCAR-5 ovarian = test system: OVCAR-5 ovarian
OVCAR-4 ovarian = test system: OVCAR-4 ovarian
SK-OV-3 ovarian = test system: SK-OV-3 ovarian
IGROV1 ovarian = test system: IGROV1 ovarian
OVCAR-3 ovarian = test system: OVCAR-3 ovarian
HS 578T breast = test system: HS 578T breast
NCI/ADR-RES ovarian = test system: NCI/ADR-RES ovarian
T-47D breast = test system: T-47D breast
MDA-MB-435 melanoma = test system: MDA-MB-435 melanoma
SW-620 colon = test system: SW-620 colon
MCF7 breast = test system: MCF7 breast
KM12 colon = test system: KM12 colon
BT-549 breast = test system: BT-549 breast
HCT-116 colon = test system: HCT-116 colon
HCC-2998 colon = test system: HCC-2998 colon

Measured: growth

CCN1C(=O)N(CC)C2C1NN=C1SCC(=O)N12 (stereo not drawn)
inactive: SR leukemia 95.7% | RPMI-8226 leukemia 80.6% | OVCAR-8 ovarian 66.3% | OVCAR-5 ovarian 95.8% | OVCAR-4 ovarian 32.6% | SK-OV-3 ovarian 105% | IGROV1 ovarian 27.2% | OVCAR-3 ovarian 24.5% | HS 578T breast 98.4% | NCI/ADR-RES ovarian 84.6% | T-47D breast 31.9% | MDA-MB-435 melanoma 99.1% | SW-620 colon 73.7% | MCF7 breast 18% | KM12 colon 105%

COc1cc(Nc2ncccc2NC(=O)c2cn(Cc3cccc(Oc4ccccc4)c3)nn2)cc(OC)c1
inactive: SR leukemia 40.8% | RPMI-8226 leukemia 71.6% | OVCAR-8 ovarian 87.8% | OVCAR-5 ovarian 107% | OVCAR-4 ovarian 92.7% | SK-OV-3 ovarian 96.2% | IGROV1 ovarian 99.3% | OVCAR-3 ovarian 85.3% | HS 578T breast 79.3% | T-47D breast 65% | BT-549 breast 85.5% | SW-620 colon 86.1% | MCF7 breast 49.3% | HCT-116 colon 91.1% | HCC-2998 colon 71.6% | KM12 colon 62.2%
active: MDA-MB-435 melanoma -6.08%

COc1cc(/C=C2\CN(S(=O)(=O)c3ccc(C)cc3)C/C(=C\c3cc(CN4CCCCC4)c(O)c(OC)c3)C2=O)cc(CN2CCCCC2)c1O
active: SR leukemia -14.6% | RPMI-8226 leukemia -39.3% | OVCAR-8 ovarian -66.4% | OVCAR-5 ovarian -86.5% | OVCAR-4 ovarian -72.7% | IGROV1 ovarian -67% | OVCAR-3 ovarian -89.4% | HS 578T breast -33.4% | BT-549 breast -49% | MDA-MB-435 melanoma -82.6% | SW-620 colon -77.5% | MCF7 breast -74.4% | HCT-116 colon -70.6% | HCC-2998 colon -87.2% | KM12 colon -85.2%
inactive: SK-OV-3 ovarian 115% | T-47D breast 33.8%

COc1cccc(C(=O)OCC(O)C(=O)NC23CC4CC(CC(C4)C2)C3)c1 (stereo not drawn)
inactive: SR leukemia 88.9% | RPMI-8226 leukemia 101% | OVCAR-8 ovarian 95.3% | OVCAR-5 ovarian 100% | OVCAR-4 ovarian 99.4% | SK-OV-3 ovarian 99.5% | IGROV1 ovarian 104% | OVCAR-3 ovarian 111% | HS 578T breast 98.8% | T-47D breast 98.3% | BT-549 breast 102% | MDA-MB-435 melanoma 97.6% | SW-620 colon 99.6% | MCF7 breast 89.1% | HCT-116 colon 96.7% | HCC-2998 colon 105% | KM12 colon 108%

O=[N+]([O-])/C(=C\c1ccco1)c1ccccc1Cl
inactive: SR leukemia 55.3% | RPMI-8226 leukemia 85.9% | OVCAR-8 ovarian 81.6% | OVCAR-5 ovarian 75.4% | OVCAR-4 ovarian 69.3% | SK-OV-3 ovarian 60.1% | IGROV1 ovarian 75.7% | OVCAR-3 ovarian 77.9% | HS 578T breast 84.8% | T-47D breast 36.6% | MDA-MB-435 melanoma 75.6% | SW-620 colon 84.1% | MCF7 breast 38.4% | HCT-116 colon 11.8% | HCC-2998 colon 94.9% | KM12 colon 89.5%
active: BT-549 breast 9.05%

Fc1ccc(COc2ccc(Nc3ncnc4sc5c(c34)CCCC5)cc2)cc1
inactive: SR leukemia 95.8% | RPMI-8226 leukemia 79.4% | OVCAR-8 ovarian 101% | OVCAR-5 ovarian 112% | OVCAR-4 ovarian 110% | SK-OV-3 ovarian 92.6% | IGROV1 ovarian 95.3% | OVCAR-3 ovarian 93.2% | HS 578T breast 98.8% | T-47D breast 86.6% | BT-549 breast 99.1% | MDA-MB-435 melanoma 96.1% | SW-620 colon 92% | MCF7 breast 88.2% | HCT-116 colon 93.7% | HCC-2998 colon 104% | KM12 colon 90.1%

Cc1c2ccccc2nc2c1ccc1cccnc12
inactive: SR leukemia 85.9% | RPMI-8226 leukemia 64.8% | OVCAR-8 ovarian 91.7% | OVCAR-5 ovarian 83.5% | OVCAR-4 ovarian 51.7% | SK-OV-3 ovarian 116% | IGROV1 ovarian 15% | HS 578T breast 117% | NCI/ADR-RES ovarian 60.9% | T-47D breast 35.1% | MDA-MB-435 melanoma 83% | SW-620 colon 93% | MCF7 breast 21.7% | HCT-116 colon 56.2% | HCC-2998 colon 87.3% | KM12 colon 78.2%
active: OVCAR-3 ovarian -1.84%

COc1ccc(C2=Nc3c/c(=C\c4c(O)[nH]c5cc(Cl)ccc45)ccc3=N2)cc1
active: MDA-MB-435 melanoma 3.01%
inactive: SR leukemia 17% | RPMI-8226 leukemia 62.8% | OVCAR-8 ovarian 71.9% | OVCAR-5 ovarian 77.5% | OVCAR-4 ovarian 90.8% | SK-OV-3 ovarian 46.4% | IGROV1 ovarian 86.9% | HS 578T breast 81.7% | NCI/ADR-RES ovarian 56.4% | T-47D breast 71.7% | BT-549 breast 77.5% | SW-620 colon 57.9% | MCF7 breast 36.2% | HCT-116 colon 70.7% | HCC-2998 colon 73.6% | KM12 colon 49.5%

CCOC(=O)c1c2c(n3c1NCC3)-c1ccccc1C2=O
inactive: SR leukemia 100% | RPMI-8226 leukemia 105% | OVCAR-8 ovarian 99.4% | OVCAR-5 ovarian 89.4% | OVCAR-4 ovarian 99.7% | SK-OV-3 ovarian 104% | IGROV1 ovarian 67.3% | HS 578T breast 106% | NCI/ADR-RES ovarian 102% | T-47D breast 97.7% | BT-549 breast 86.9% | MDA-MB-435 melanoma 90.8% | SW-620 colon 91.8% | MCF7 breast 90.6% | HCT-116 colon 103% | HCC-2998 colon 91.4% | KM12 colon 103%

O=C(Nc1cccnc1Nc1ccc(Cl)cc1)c1cn(Cc2ccc(F)cc2)nn1
inactive: SR leukemia 106% | RPMI-8226 leukemia 85% | OVCAR-8 ovarian 96.2% | OVCAR-5 ovarian 105% | OVCAR-4 ovarian 89.8% | SK-OV-3 ovarian 108% | IGROV1 ovarian 107% | HS 578T breast 93.2% | NCI/ADR-RES ovarian 96.2% | T-47D breast 90.5% | BT-549 breast 88% | MDA-MB-435 melanoma 97.2% | SW-620 colon 114% | MCF7 breast 92.8% | HCT-116 colon 84.6% | KM12 colon 102%

CNC(=O)c1cc(Oc2ccc3nc(NC(=O)Nc4ccc(Cl)c(Cl)c4)sc3c2)ccn1
active: OVCAR-8 ovarian -34.6% | OVCAR-4 ovarian -39.9% | HS 578T breast -2.92% | NCI/ADR-RES ovarian -17.7% | HCT-116 colon -13.3%
inactive: SR leukemia 15.4% | RPMI-8226 leukemia 63% | OVCAR-5 ovarian 85.6% | SK-OV-3 ovarian 73.5% | IGROV1 ovarian 54.6% | T-47D breast 21.3% | BT-549 breast 32.1% | MDA-MB-435 melanoma 22.6% | SW-620 colon 50.4% | MCF7 breast 32.2% | HCC-2998 colon 63.4% | KM12 colon 56.8%

COc1ccc2c(c1)c(-c1nonc1-c1cn(C)c3ccc(OC)cc13)cn2C
active: MDA-MB-435 melanoma -25.4%
inactive: SR leukemia 16.5% | RPMI-8226 leukemia 39.9% | OVCAR-8 ovarian 52.9% | OVCAR-5 ovarian 56.2% | OVCAR-4 ovarian 62% | SK-OV-3 ovarian 48.2% | IGROV1 ovarian 46.5% | HS 578T breast 34.4% | NCI/ADR-RES ovarian 22.3% | T-47D breast 38.6% | BT-549 breast 45.7% | SW-620 colon 16.3% | MCF7 breast 20.7% | HCT-116 colon 19.2% | HCC-2998 colon 65.7% | KM12 colon 25.8%

Oc1c(Cl)cc(Cl)c2ccc(Cn3cc(-c4cccc(C(F)(F)F)c4)nn3)nc12
active: SR leukemia -15.6% | RPMI-8226 leukemia 8.24%
inactive: OVCAR-8 ovarian 80% | OVCAR-5 ovarian 94.5% | OVCAR-4 ovarian 65.9% | SK-OV-3 ovarian 107% | IGROV1 ovarian 85.2% | HS 578T breast 74.9% | NCI/ADR-RES ovarian 104% | T-47D breast 58.9% | BT-549 breast 75% | MDA-MB-435 melanoma 73.9% | SW-620 colon 28.7% | MCF7 breast 42.3% | HCT-116 colon 14% | HCC-2998 colon 99.5% | KM12 colon 100%

S=c1[nH]c2cc(Cl)ccc2o1
inactive: SR leukemia 48.5% | RPMI-8226 leukemia 81.5% | OVCAR-8 ovarian 115% | OVCAR-5 ovarian 92.5% | OVCAR-4 ovarian 103% | SK-OV-3 ovarian 108% | IGROV1 ovarian 118% | OVCAR-3 ovarian 114% | HS 578T breast 88.6% | T-47D breast 92.3% | MDA-MB-435 melanoma 96.5% | SW-620 colon 94.2% | MCF7 breast 105% | HCT-116 colon 91.1% | HCC-2998 colon 115% | KM12 colon 100%

NC(=O)c1ccc(NC(=O)c2oc3ccccc3c2-c2cnn(-c3ccccc3)c2)cc1
active: OVCAR-5 ovarian -6.33% [50 µM] | OVCAR-4 ovarian -30.5% [50 µM] | HS 578T breast 5.15% [50 µM] | NCI/ADR-RES ovarian -3.84% [50 µM] | MCF7 breast -1.73% [50 µM] | HCT-116 colon 9.74% [50 µM]
inactive: SR leukemia 15.9% [50 µM] | RPMI-8226 leukemia 17.6% [50 µM] | OVCAR-8 ovarian 13.4% [50 µM] | SK-OV-3 ovarian 62.4% [50 µM] | IGROV1 ovarian 10.6% [50 µM] | T-47D breast 49.8% [50 µM] | BT-549 breast 22.2% [50 µM] | MDA-MB-435 melanoma 37.7% [50 µM] | SW-620 colon 12.8% [50 µM] | HCC-2998 colon 28.7% [50 µM] | KM12 colon 34.1% [50 µM]

C[C@H]1[C@H](C)CC[C@]2(C(=O)O)CC[C@]3(C)C(=CC[C@@H]4[C@@]5(C)C[C@@H](Cc6cn([C@@H]7O[C@H](CO)[C@@H](O)[C@H](O)[C@H]7O)nn6)[C@H](O)C(C)(C)[C@@H]5CC[C@]43C)[C@H]12
inactive: SR leukemia 105% | RPMI-8226 leukemia 98.3% | OVCAR-8 ovarian 97.8% | OVCAR-5 ovarian 97.2% | OVCAR-4 ovarian 91.7% | SK-OV-3 ovarian 88.5% | IGROV1 ovarian 107% | HS 578T breast 103% | NCI/ADR-RES ovarian 106% | T-47D breast 93.5% | BT-549 breast 102% | MDA-MB-435 melanoma 101% | SW-620 colon 97.6% | MCF7 breast 92.7% | HCT-116 colon 92% | HCC-2998 colon 107% | KM12 colon 108%

CS(=O)(=O)Cc1cnc(C2OCCO2)s1
inactive: SR leukemia 123% | RPMI-8226 leukemia 109% | OVCAR-8 ovarian 104% | OVCAR-5 ovarian 106% | OVCAR-4 ovarian 100% | SK-OV-3 ovarian 139% | IGROV1 ovarian 97.5% | HS 578T breast 106% | NCI/ADR-RES ovarian 103% | T-47D breast 129% | BT-549 breast 97.6% | MDA-MB-435 melanoma 109% | SW-620 colon 113% | MCF7 breast 96.4% | HCT-116 colon 98.8% | KM12 colon 88.9%

O=C(CSc1nc2ccc([N+](=O)[O-])cc2[nH]1)Nc1cccc([N+](=O)[O-])c1
inactive: SR leukemia 41.1% | RPMI-8226 leukemia 11.9% | OVCAR-8 ovarian 60% | OVCAR-5 ovarian 82.6% | OVCAR-4 ovarian 28.7% | SK-OV-3 ovarian 55.8% | IGROV1 ovarian 59.1% | OVCAR-3 ovarian 38.9% | HS 578T breast 66.9% | T-47D breast 16.2% | MDA-MB-435 melanoma 43.8% | SW-620 colon 73.8% | MCF7 breast 52.8% | HCC-2998 colon 62.9%
